Reference: PubChem BioAssay (EPA / NIEHS)
Calls of active or inactive are those of the source. The calls were made as follows, unless noted: active = hit-call score of the fitted dose curve at least 0.9, where 1 is the maximum; inactive = score below 0.9.

Legend:
DIO2 (gene 1734) = experiment: CCTE_GLTED_hDIO2: CCTE's human Deiodinase 2 (DIO2) Inhibition Assay, Great Lakes Toxicology and Ecology Division (GLTED) Lab (AID 2284050; active = hit-call score of the fitted dose curve at least 0.9, where 1 is the maximum)
In short: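 Triplicate cell-free incubations (3 h) of human DIO2 with chemical preceded colorimetric Sandell-Kolthoff quantitation of liberated iodide; DMSO served as negative control for curve fitting.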

DIO3 (gene 1735) = experiment: CCTE_GLTED_hDIO3: CCTE's human Deiodinase 3 (DIO3) Inhibition Assay, Great Lakes Toxicology and Ecology Division (GLTED) Lab (AID 2284055; active = hit-call score of the fitted dose curve at least 0.9, where 1 is the maximum;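 also: potency is for inhibition seen as loss of released iodide signal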)
In short: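 Steps: incubate adenovirus-produced hDIO3 with chemical for 3 hours; detect freed iodide via cerium-arsenic Sandell-Kolthoff colorimetry; compare with DMSO baseline.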

[1] = CCTE_Shafer_MEA_dev_burst_duration_mean: CCTE's Neural Network Formation Assay for Mean Burst Duration, Shafer Lab (AID 2284045)
In short: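 Rat cortical cultures, 1.5 x 10^5 cells/well with laminin drop; continuous dosing days 0–12, media plus treatment refreshed DIV 5, 9. AxIS adaptive spike detection; mean single-electrode burst duration, AUC over four recordings, negative direction vs DMSO.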

[2] = CCTE_Shafer_MEA_dev_inter_network_spike_interval_mean: CCTE's Neural Network Formation Assay for Mean Inter-network Spike Interval, Shafer Lab (AID 2284047);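 as to AC50: potency for a decrease in mean inter-network spike interval below DMSO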
In short: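 Mean time between consecutive network-spike peaks, recorded extracellularly (adaptive spike detection) on DIV 5, 7, 9 and 12, summarized as trapezoidal AUC. Rat cortical cultures on MEAs dosed continuously days 0–12, re-dosed at feeds; loss-of-signal fit relative to DMSO.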

[3] = CCTE_Shafer_MEA_dev_network_spike_number: CCTE's Neural Network Formation Assay for Number of Network Spikes, Shafer Lab (AID 2284048);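 also: synchronized bursts across electrodes counted on days 5 7 9 12 and integrated as AUC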
In short: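 Rat cortical primary cultures on 48-well MEA (16 electrodes/well); continuous exposure DIV 0–12, full medium and treatment exchange DIV 5, 9. Readout: network spike count, AxIS adaptive detection, recordings DIV 5/7/9/12 collapsed to AUC; loss-of-signal fit, DMSO baseline.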

[4] = CCTE_Shafer_MEA_dev_network_spike_peak: CCTE's Neural Network Formation Assay for Mean Number of Electrodes in Network Spike, Shafer Lab (AID 2284049);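 as to AC50: fitted for loss of signal meaning fewer electrodes in network spikes than DMSO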
In short: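 Network-spike peak electrode count from recordings on days 5, 7, 9 and 12 was combined as trapezoidal area under the curve. Rat cortical cultures were treated continuously from plating, with compound renewed at each feed (DIV 5, 9); fits versus DMSO.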

[5] = CCTE_Shafer_MEA_dev_spike_duration_mean: CCTE's Neural Network Formation Assay for Mean Spike Duration, Shafer Lab (AID 2284051);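 also: mean network spike duration pooled as area under curve over DIV 5 to 12 recordings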;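 as to AC50: potency for a decrease in mean network spike duration versus DMSO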
In short: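 Spontaneous activity was recorded on days 5, 7, 9 and 12 from rat cortical cultures grown on microelectrode arrays and dosed continuously from day 0, with media and compound renewed after the DIV 5 and 9 recordings. Network-spike duration was collapsed by area under the curve.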

[6] = CCTE_Shafer_MEA_dev_network_spike_duration_std: CCTE's Neural Network Formation Assay for Standard Deviation of Network Spike Duration, Shafer Lab (AID 2284052);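 also: hits are decreases in network spike duration SD versus DMSO vehicle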
In short: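 Network spike duration variability was collapsed across recordings on days 5, 7, 9 and 12 by trapezoidal area-under-curve and fitted downward against DMSO. Cultures were rat cortical neurons on PEI-coated MEA plates, dosed continuously from plating, refed with compound DIV 5/9.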

[7] = CCTE_Shafer_MEA_dev_per_network_spike_spike_number_mean: CCTE's Neural Network Formation Assay for Mean Number of Spikes in a Network Spike, Shafer Lab (AID 2284053);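 as to AC50: fitted as decrease in spikes per network spike relative to DMSO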
In short: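 Mean spike count within each network spike, taken in a 0.05 s window at its peak, was recorded on days 5, 7, 9 and 12 and integrated as trapezoidal area under the curve. Rat cortical cultures on MEA plates received continuous compound from day 0, refreshed at medium changes on DIV 5 and 9.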

[8] = CCTE_Shafer_MEA_dev_per_network_spike_spike_percent: CCTE's Neural Network Formation Assay for Percent of Spikes in a Network Spike, Shafer Lab (AID 2284054)
In short: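 Read-out: percent of spikes falling in a 0.05 s window at network-spike peak, from spontaneous MEA recordings on days 5, 7, 9 and 12; trapezoidal AUC; loss of signal versus DMSO. Rat cortical cultures, compound present throughout.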

Measured: AC50

COc1cccc(-c2ccc(/C=C\CN3CCCCCC3)cc2Cl)c1
active: DIO2 (gene 1734) 77700 nM | DIO3 (gene 1735) 32800 nM

COc1ccc(-n2nc(C(F)F)cc2-c2ccc(S(C)=O)cc2)cc1 (stereo unspecified)
active: [4] 1980 nM | [5] 1980 nM
inactive: [1] | [2] | [3] | [6] | [7] | [8]

CCOC(=O)c1ccc(C2CCC(NC[C@H](O)COc3ccc(O)c(NS(C)(=O)=O)c3)CC2)cc1 (stereo partly specified)
active: DIO2 (gene 1734) 105000 nM | DIO3 (gene 1735) 126000 nM

CC[C@H](C)C(=O)O[C@H]1C[C@@H](C)C=C2C=C[C@H](C)[C@H](CC[C@@H]3C[C@@H](O)CC(=O)O3)[C@H]21
active: [2] 1980 nM | [4] 1560 nM | DIO2 (gene 1734) 82500 nM | [5] 2550 nM | [7] 2220 nM | [8] 1770 nM | DIO3 (gene 1735) 100000 nM
inactive: [1] | [3] | [6]

O=C(OC[C@H]1O[C@@H](OC(=O)c2cc(O)c(O)c(OC(=O)c3cc(O)c(O)c(O)c3)c2)[C@H](OC(=O)c2cc(O)c(O)c(OC(=O)c3cc(O)c(O)c(O)c3)c2)[C@@H](OC(=O)c2cc(O)c(O)c(OC(=O)c3cc(O)c(O)c(O)c3)c2)[C@@H]1OC(=O)c1cc(O)c(O)c(OC(=O)c2cc(O)c(O)c(O)c2)c1)c1cc(O)c(O)c(OC(=O)c2cc(O)c(O)c(O)c2)c1
active: DIO2 (gene 1734) 22400 nM | DIO3 (gene 1735) 14800 nM

CC(C)=CCCC(C)=CC=O
active: DIO2 (gene 1734) 100000 nM | DIO3 (gene 1735) 31300 nM

CCC(C)(C)C(=O)O[C@H]1C[C@@H](C)C=C2C=C[C@H](C)[C@H](CC[C@@H]3C[C@@H](O)CC(=O)O3)[C@H]21
active: [2] 506 nM | [4] 688 nM | DIO2 (gene 1734) 64500 nM | [5] 1030 nM | [7] 1100 nM | [8] 844 nM | DIO3 (gene 1735) 97800 nM
inactive: [1] | [3] | [6]

CC[C@H]1OC(=O)[C@H](C)[C@@H](O[C@H]2C[C@@](C)(OC)[C@@H](O)[C@H](C)O2)[C@H](C)[C@@H](O[C@@H]2O[C@H](C)C[C@H](N(C)C)[C@H]2O)[C@](C)(O)C[C@@H](C)C(=O)[C@H](C)[C@@H](O)[C@]1(C)O
inactive: [1] | [2] | [3] | [4] | [5] | [6] | [7] | [8]

NC(=O)NO
inactive: [1] | [2] | [3] | [4] | [5] | [6] | [7] | [8]

Clc1nc(Cl)c(Cl)c(Cl)c1Cl
active: DIO2 (gene 1734) 14800 nM | DIO3 (gene 1735) 920 nM

Cn1c(=O)c2c(ncn2C)n(C)c1=O
inactive: [1] | [2] | [3] | [4] | [5] | [6] | [7] | [8]

Nc1nc2ncc(CNc3ccc(C(=O)N[C@@H](CCC(=O)O)C(=O)O)cc3)nc2c(=O)[nH]1
inactive: [1] | [2] | [3] | [4] | [5] | [6] | [7] | [8]

CNCc1ccc(NC(=O)c2c[nH]c3c2C(=O)CCC3)cc1
inactive: [1] | [2] | [3] | [6] | [8]
active: [4] 2030 nM | [5] 666 nM | [7] 2490 nM

O=P(OC(CCl)CCl)(OC(CCl)CCl)OC(CCl)CCl
active: [4] 2980 nM
inactive: [1] | [2] | [3] | [5] | [6] | [7] | [8]

O=C1CCC(N2C(=O)c3ccccc3C2=O)C(=O)N1 (stereo unspecified)
inactive: [1] | [2] | [3] | [4] | [5] | [6] | [7] | [8]

CCOc1cccc(-n2cc(C(=O)N3CCN(c4cc(C(=O)O)c5ccccc5c4)CC3)nc2-c2ccc(C)cc2)c1
active: DIO2 (gene 1734) 100000 nM | DIO3 (gene 1735) 140000 nM
